The test system of assay [1] is DLD1. The experiment in a line: cell viability (CellTiter-Glo) relative to plate median (fraction of plate median); higher = more viable cells. Conditions: 5 µM; treatment time 24 h; reporter: 7TFP. Put shortly:
(§1)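 Colorectal cancer cell lines stably carrying lentiviral TCF/Wnt firefly luciferase reporters (7TFP or TCF4/Wnt) were plated in 384-well plates and, 24 h later, given library compounds at a final 5 µM for 24 h. Firefly luciferase or CellTiterGlo luminescence was read on parallel plates with a Tecan F500 reader. Each well's signal was normalised to the plate median in webcellHTS2 (additive, without log transformation). Values are the mean of two independent replicates.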
Background: ATP-based viability assays read luminescence as a measure of living cells.

For assay [2], the system named is HCT116. Described as above. Particulars: 5 µM; treatment time 24 h; reporter: TCF4/Wnt. The method, boiled down: as §1
Assay [3] relates to SW480. Described as above. Conditions: 5 µM; treatment time 24 h; reporter: 7TFP. The method, boiled down:
as §1

For assay [4], the system named is DLD1. The experiment in a line: TCF/Wnt firefly luciferase reporter signal relative to plate median (fraction of plate median); higher = higher Wnt reporter signal. Particulars: 5 µM; treatment time 24 h; reporter: 7TFP. Put shortly:
as §1

The subject of assay [5] is SW480. Described as above. Conditions: 5 µM; treatment time 24 h; reporter: 7TFP. The method, boiled down:
as §1

Values joined by “and” are separate entries in the source; they are usually repeats but may differ in a detail not shown here. Equal entries are not always repeated. ± gives the standard deviation of the averaged measurements.

With `NCCc1ccc(O)c(O)c1`, the cell viability in assay [1] was 0.922 and 1; in assay [2], 1.05 and 1.1; in assay [3] it was 0.998 and 0.98. The “TCF/Wnt firefly luciferase reporter signal” value was 1.01 and 1.02 in assay [4]; 0.963 and 0.967 in assay [5].

Turning to `O=C(CCc1ccc(O)cc1)c1c(O)cc(O)cc1O`, the cell viability turned out to be 0.974 ± 0.093 in assay [1], 0.88 ± 0.047 in assay [2] and 0.933 ± 0.0042 in assay [3]. In addition, the “TCF/Wnt firefly luciferase reporter signal” value in assay [4] was 0.75 ± 0.047; in assay [5], 0.858 ± 0.037.

`CO[C@@H]1[C@@H](OC(N)=O)[C@@H](O)[C@H](Oc2ccc3c(O)c(NC(=O)c4ccc(O)c(CC=C(C)C)c4)c(=O)oc3c2C)OC1(C)C`: the cell viability in assay [1] came to 0.988 ± 0.088; in assay [2] it was 0.8935 ± 0.005; in assay [3] it was 1.004 ± 0.0085. The “TCF/Wnt firefly luciferase reporter signal” value in assay [4] was determined as 1.27 ± 0.05; in assay [5], 1.14.

In the case of `CC(=O)N(O)CCCCCNC(=O)CC(O)(CC(=O)NCCCCCN(O)C(C)=O)C(=O)O` [Arthrobactin], the cell viability came to 0.989 ± 0.03 in assay [1], 1.06 ± 0.057 in assay [2] and 1.03 ± 0.049 in assay [3]. Besides, the “TCF/Wnt firefly luciferase reporter signal” value in assay [4] is 0.976 ± 0.12; in assay [5] it was 1.06 ± 0.028.

As to `CCOC(=O)[C@H](CCc1ccccc1)N[C@@H](C)C(=O)N1Cc2ccccc2C[C@H]1C(=O)O`, the cell viability in assay [1] came out at 0.99 ± 0.057; in assay [2], 0.895 ± 0.071; in assay [3], 0.952 ± 0.066. For the same molecule, the entries for the “TCF/Wnt firefly luciferase reporter signal” value in assay [4] and in assay [5] were 0.958 ± 0.0085 and 0.876 ± 0.0057, respectively.

For the molecule `C[C@H]1[C@H](C)CC[C@]2(C(=O)O)CC[C@]3(C)C(=CC[C@@H]4[C@@]5(C)C[C@@H](O)[C@H](O)[C@@](C)(CO)[C@@H]5CC[C@]43C)[C@H]12`, the results for the cell viability in assay [1], in assay [2] and in assay [3] were 1.04 ± 0.072, 1.1 ± 0.15 and 1.1 ± 0.021, respectively. Moreover, the “TCF/Wnt firefly luciferase reporter signal” value in assay [4] amounted to 0.974 ± 0.093; in assay [5], 1.05 ± 0.035.

`C[C@H]1O[C@H](O[C@H]2[C@H](O)[C@@H](O)[C@@H](O[C@H]3[C@H](O)[C@@H](O)C(O)O[C@@H]3CO)O[C@@H]2CO)[C@H](O)[C@@H](O)[C@@H]1N[C@H]1C=C(CO)[C@@H](O)[C@H](O)[C@H]1O` (stereo not given in full): the cell viability in assay [1] is 1.01 ± 0.034; in assay [2], 0.96 ± 0.057; in assay [3], 0.988 ± 0.012. Further, the “TCF/Wnt firefly luciferase reporter signal” value in assay [4] was 1.06; in assay [5], 1.02 ± 0.014.

Regarding `O=C(O)C1=CC(=C(c2ccc(O)c(C(=O)O)c2)c2ccc(O)c(C(=O)O)c2)C=CC1=O`, the cell viability was 1.03 ± 0.14 in assay [1], 1.03 ± 0.028 in assay [2] and 1.06 ± 0.05 in assay [3]. Also, the results for the “TCF/Wnt firefly luciferase reporter signal” value in assay [4] and in assay [5] were 0.996 ± 0.09 and 1.01 ± 0.049, respectively.

In the case of `O=C(O)c1cccnc1`, the results for the cell viability in assay [1], in assay [2] and in assay [3] were 1.05 ± 0.042, 1.01 ± 0.11 and 1.06 ± 0.05, respectively. In addition, the “TCF/Wnt firefly luciferase reporter signal” value in assay [4] is 0.969 ± 0.039; in assay [5], 0.976 ± 0.062.

With `CC12CCC(CC1)C(C)(C)O2`, the cell viability in assay [1] is 0.996 ± 0.049; in assay [2], 1.055 ± 0.0071; in assay [3], 0.934 ± 0.019. For the same molecule, the “TCF/Wnt firefly luciferase reporter signal” value in assay [4] was 1.21 ± 0.18; in assay [5] it was 1.11 ± 0.099.

With `CCN(CC)CCCC(C)Nc1c2ccc(Cl)cc2nc2ccc(OC)cc12` (stereo not given), the figures for the cell viability in assay [1], in assay [2] and in assay [3] were 1.02 ± 0.014, 0.886 ± 0.19 and 1.05 ± 0.014, respectively. Moreover, the “TCF/Wnt firefly luciferase reporter signal” value in assay [4] is 1.11 ± 0.042; in assay [5], 0.888 ± 0.036.

Consider `C[N+]1(CCCCC[N+]2(C)CCCC2)CCCC1`, for which the cell viability came out at 0.998 ± 0.018 in assay [1], 1.01 ± 0.039 in assay [2] and 0.995 ± 0.064 in assay [3]. In addition, the “TCF/Wnt firefly luciferase reporter signal” value stood at 0.888 ± 0.21 in assay [4] and 0.98 ± 0.071 in assay [5].

Take `Oc1ccc(Cl)c2cccnc12`: the cell viability in assay [1] stood at 1.025 ± 0.0071; in assay [2], 0.988 ± 0.032; in assay [3], 1.02 ± 0.021. Besides, the results for the “TCF/Wnt firefly luciferase reporter signal” value in assay [4] and in assay [5] were 0.935 ± 0.069 and 1.09 ± 0.042, respectively.

As for `COC(=O)[C@H](Cc1ccccc1)NC(=O)[C@@H](N)CC(=O)O`, the cell viability was 0.952 ± 0.082 in assay [1], 1.08 ± 0.11 in assay [2] and 1.06 ± 0.014 in assay [3]. In addition, the “TCF/Wnt firefly luciferase reporter signal” value turned out to be 1.045 ± 0.0071 in assay [4] and 0.985 ± 0.14 in assay [5].
